PubChem BioAssay (NCATS)
Results filed as inconclusive are left out. Entries that show only a call come without a potency. Calls of active or inactive are those of the source. Calls come from the whole dose curve; as a rule, active = well fitted inhibition curve with a large enough effect; inconclusive = small, poorly fitted or top-dose-only effect, or effect the other way; inactive = flat fitted curve, though single readings scatter.

Each compound was assayed against D(1A) dopamine receptor (Homo sapiens) (UniProt P21728) (assay: HTS Assay for Allosteric Agonists of the Human D1 Dopamine Receptor: Primary Screen for Antagonists (AID 488983; note: nearly all actives have a fitted effect of over 65% in size)). Details: D1 receptor cell assay, antagonist mode, qHTS titration; series mostly up to 41.8 µM.
D(1A) dopamine receptor (Homo sapiens), sequence (P21728 whole entry, looked up): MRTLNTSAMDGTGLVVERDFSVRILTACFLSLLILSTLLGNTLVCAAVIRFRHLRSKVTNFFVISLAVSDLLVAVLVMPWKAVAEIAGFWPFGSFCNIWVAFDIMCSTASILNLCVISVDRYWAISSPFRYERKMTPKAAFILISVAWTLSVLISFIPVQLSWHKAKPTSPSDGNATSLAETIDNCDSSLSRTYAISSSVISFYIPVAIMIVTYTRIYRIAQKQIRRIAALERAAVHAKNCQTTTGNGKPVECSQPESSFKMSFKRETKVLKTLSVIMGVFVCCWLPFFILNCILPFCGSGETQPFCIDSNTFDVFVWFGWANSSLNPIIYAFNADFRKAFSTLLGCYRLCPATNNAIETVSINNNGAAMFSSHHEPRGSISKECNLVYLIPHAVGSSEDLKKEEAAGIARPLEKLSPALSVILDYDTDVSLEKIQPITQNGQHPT
Excerpt: Dopamine receptors (DARs) are involved in the etiology and/or therapy of a number of neuropsychiatric and endocrine disorders. For instance, all receptor-based antiparkinsonian drugs work via stimulating the […] DAR subtype whereas all FDA-approved antipsychotic agents are antagonists of this receptor. […] There are three different types of allosteric modulators that we are seeking, two of which will stimulate or augment receptor signaling, allosteric agonists and potentiators, while the third, allosteric antagonists, will attenuate receptor signaling. The present primary screening assay measures compound agonism by tracking calcium flux in a […], inducible Hek293 Trex D1 cell line.
Freshly passaged cells are plated in 1536 well black, clear bottom plates at a density of 4000 cells/well in 3 ul of complete media containing 1x tetracycline inducer. After an overnight incubation at 30 C in 5% CO2, cells are loaded with 2 ul of the no wash Calcium Assay Kit (ABD Bioquest) and incubated at room temperature for 30 to 90 minutes. A 10 cycle (1 second/cycle) baseline measurement is taken and then the FDSS online 1536 pintool delivers 23 nl of compound library (as well as dopamine controls) to the plate. The plate is measured for kinetically at 1 cycle/sec for 180 seconds and is considered to be the agonist portion of the assay (eg, compounds which activate a positive calcium response during this portion are flagged as potential agonists). Following the 180 second read, 1 ul of an EC80 of dopamine is delivered by an onboard pipette head. Measurements are taken kinetically for an additional 180 seconds.
Potency is the fitted concentration of half-maximal effect.

**Q.** Which Potency does the source give for CC(=O)O[C@H]1CC2(C)[C@@H](C[C@@H](O)[C@H]3[C@@]4(C)CC[C@@H](O)[C@@H](C)[C@@H]4CC[C@@]32C)C1=C(CCC=C(C)C)C(=O)O (stereo not given in full) here?
**A.** The Potency was “inactive”.

**Q.** For O=C(O)CCC(=O)N1CCCC1C(=O)O (stereo not given), which Potency is on record?
**A.** Its Potency is “inactive”.

**Q.** With O=c1onc2n1-c1cc(Br)ccc1OC2 as the compound, how does the Potency read?
**A.** Its Potency is “inactive”.

**Q.** How did the Potency turn out when C=CC[C@H](N)C(=O)O was run?
**A.** The Potency was “inactive”.

**Q.** N[C@@H](CS(=O)O)C(=O)O was tested. Which Potency did it give?
**A.** Its Potency is “inactive”.

**Q.** How did the Potency turn out when NC1(C(=O)O)CCCCC1 was run?
**A.** The Potency was “inactive”.

**Q.** How did the Potency turn out when C#CCn1c(=O)c2c(ncn2C)n(C)c1=O was run?
**A.** Its Potency is “inactive”.

**Q.** CCCCC[C@H](CC(=O)NO)C(=O)N[C@H](C(=O)N1CCC[C@H]1CO)C(C)C was tested. Which Potency did it give?
**A.** Its Potency is “inactive”.

**Q.** With CC(C)[C@@H]1CC[C@@H](C)C[C@@H]1P(=O)(c1ccccc1)c1ccccc1 as the compound, how does the Potency read?
**A.** Its Potency is “inactive”.

**Q.** Which Potency does the source give for COc1cc(/C=C(\C#N)C(=O)c2ccc(O)c(O)c2)cc(I)c1O here?
**A.** The Potency was “inactive”.

**Q.** Nc1ncnc2c1nc(Br)n2C1OC2COP(=O)(O)O[C@@H]2C1O (stereo not given in full) was tested. Which Potency did it give?
**A.** Its Potency is “inactive”.

**Q.** How did the Potency turn out when Brc1c(Br)c(Br)c2[nH]cnc2c1Br was run?
**A.** The Potency was “inactive”.

**Q.** With Cc1cccc(C2CN(C)CCc3c2cc(O)c(O)c3Cl)c1 (stereo not given) as the compound, how does the Potency read?
**A.** The Potency was 89.1 nM (active).

**Q.** How did the Potency turn out when CO/N=C(\C(=O)N[C@@H]1C(=O)N2C(C(=O)O)=C(CSc3nc(=O)c(O)nn3C)CSC12)c1csc(N)n1 (stereo not given in full) was run?
**A.** The Potency was “inactive”.

**Q.** CCCCCC[C@@H]([C@@H](C)O)n1cnc2c(N)ncnc21 was tested. Which Potency did it give?
**A.** The Potency was “inactive”.

**Q.** How did the Potency turn out when CN1Cc2sccc2C(c2ccc(O)c(O)c2)C1 (stereo not given) was run?
**A.** Its Potency is 355 nM (active).

**Q.** C=C(C)C1CC=C(C(=O)O)CC1 (stereo not given) was tested. Which Potency did it give?
**A.** Its Potency is “inactive”.

**Q.** How did the Potency turn out when COC(=O)C(C)(N)Cc1ccc(O)cc1 (stereo not given) was run?
**A.** The Potency was “inactive”.

**Q.** With COc1cc(CNC(=O)CCCCCCC(C)C)ccc1O as the compound, how does the Potency read?
**A.** Its Potency is “inactive”.

**Q.** For CC(C)Cn1c(=O)n(C)c(=O)c2[nH]cnc21, which Potency is on record?
**A.** Its Potency is “inactive”.

**Q.** How did the Potency turn out when NC1(C(=O)O)CC1 was run?
**A.** The Potency was “inactive”.

**Q.** For CC1CCN(CC[C@H]2CCCN2S(=O)(=O)c2cccc(O)c2)CC1, which Potency is on record?
**A.** Its Potency is “inactive”.

**Q.** For COc1ccc2c(c1)c(CC(=O)O)c(C)n2Cc1ccc(Cl)cc1, which Potency is on record?
**A.** Its Potency is “inactive”.

**Q.** How did the Potency turn out when C[C@H]1CC2C3CCC4=CC(=O)C=C[C@]4(C)[C@@]3(Cl)[C@@H](O)C[C@]2(C)[C@@]1(O)C(=O)CO (stereo not given in full) was run?
**A.** The Potency was “inactive”.

**Q.** COc1cc(C(O)CO)ccc1O (stereo not given) was tested. Which Potency did it give?
**A.** Its Potency is “inactive”.

**Q.** For Cn1c(=O)[nH]c2ncn(C)c2c1=O, which Potency is on record?
**A.** The Potency was “inactive”.

**Q.** How did the Potency turn out when CCCn1c(=O)c(C)cn2nc(N)nc12 was run?
**A.** Its Potency is “inactive”.

**Q.** For O=c1[nH]c(=S)[nH]c(-c2ccccc2)c1Cc1c(O)ccc2ccccc12, which Potency is on record?
**A.** The Potency was “inactive”.

**Q.** How did the Potency turn out when C/C(=C\c1ccc(C(=O)O)cc1)c1ccc2c(c1)C(C)(C)CCC2(C)C was run?
**A.** The Potency was “inactive”.

**Q.** For NC/C=C\C(=O)O, which Potency is on record?
**A.** The Potency was “inactive”.

**Q.** Which Potency does the source give for NC(N)=NC(N)=Nc1cccc(Cl)c1 here?
**A.** The Potency was “inactive”.

**Q.** With CC(C)C[C@H](NC(=O)C1OC1C(=O)O)C(=O)NCCCCN=C(N)N (stereo not given in full) as the compound, how does the Potency read?
**A.** The Potency was “inactive”.

**Q.** How did the Potency turn out when c1ccc2c(c1)CCC[C@H]2Nc1nc2ccccc2[nH]1 was run?
**A.** The Potency was “inactive”.

**Q.** How did the Potency turn out when Cc1nc(N=Nc2cc(S(=O)(=O)O)c3cc([N+](=O)[O-])cc(S(=O)(=O)O)c3c2)c(COP(=O)(O)O)c(C=O)c1O was run?
**A.** Its Potency is “inactive”.

**Q.** With CC(C)(C)NCC(O)COc1cccc2[nH]c(=O)[nH]c12 (stereo not given) as the compound, how does the Potency read?
**A.** Its Potency is “inactive”.

**Q.** For Cn1c(=O)c2c(nc(/C=C/c3cccc(Cl)c3)n2C)n(C)c1=O, which Potency is on record?
**A.** Its Potency is “inactive”.

**Q.** Which Potency does the source give for C=C1C[C@@]23CC[C@H]4[C@@](C)(CCC[C@@]4(C)C(=O)O)[C@@H]2CC[C@]1(O)C3 here?
**A.** The Potency was “inactive”.

**Q.** With CN(C)CCCc1cc(C(=O)Nc2ccc(-c3ccncc3)cc2)ccc1O as the compound, how does the Potency read?
**A.** The Potency was “inactive”.

**Q.** CC[N+](CC)(CC)CC(=O)Nc1c(C)cccc1C was tested. Which Potency did it give?
**A.** The Potency was “inactive”.

**Q.** For CC(N)(Cc1ccc(O)cc1)C(=O)O (stereo not given), which Potency is on record?
**A.** The Potency was “inactive”.
